Assay results reported in PubChem BioAssay AID2783 (National Center for Advancing Translational Sciences (NCATS), 2010).
Records with an inconclusive call do not appear. Calls of active or inactive are those of the source. Calls follow the shape of the dose curve; as a rule, active = well fitted inhibition curve with a large enough effect in the polarisation, with a control signal flat (not every such curve was filed as active); inconclusive = small, poorly fitted or top-dose-only effect, or effect the other way, or a change in a side signal; inactive = no such curve, though single readings can be large or run the other way; the % refers to the polarisation. Where a SMILES comes first, the peptide text is derived from it. Bridges are numbered along the chain shown (N, C = ends). [ ]: non-standard residue; d: D form. The star is where a group is joined. ξ: configuration not given here. Octanoyl(6-Me) = CCC(C)CCCCC(=O)*; ξThr(3R) = C[C@@H](O)C(N)C(=O)O; dDab = NCC[C@@H](N)C(=O)O; Dab = NCC[CH](N)C(=O)O

target: Histone-lysine N-methyltransferase 2A (Homo sapiens) (UniProt Q03164); assay: Confirmation of Inhibitors Targeting the Menin-MLL Interaction in MLL Related Leukemias: Competition With Fluorescein Labeled MLL-derived Peptide; settings: Fluorescence polarization, fluorescein-MLL peptide displacement from menin
From the text: qHTS Assay for Inhibitors Targeting the Menin-MLL Interaction in MLL Related Leukemias
NIH Chemical Genomics Center [NCGC]
NIH Molecular Libraries Probe Centers Network [MLPCN]
Assay Submitter (PI): Jolanta Grembecka, Tomasz Cierpicki, University of Virginia
Translocations of the MLL (Mixed Lineage Leukemia) gene are frequently found in human leukemias affecting both children and adults. Fusion of MLL to one of more than 60 genes results in generation of oncogenic proteins upregulating Hox genes, which are vital to blood cell development. Patients harboring fusion of the MLL gene suffer from aggressive leukemias and respond poorly to available therapies. All of the oncogenic fusion proteins have a preserved N-terminal fragment of MLL that has been identified to interact with menin. It has been recently discovered that association with menin is critical to the leukemogenic activity of the MLL fusion oncoproteins. Selective targeting of the menin-MLL interaction could provide an attractive therapeutic approach to develop novel drugs for MLL-related leukemias. Small molecules blocking the menin-MLL interaction should reverse the oncogenic potential of MLL fusion proteins.
We have developed and optimized a fluorescence polarization-based assay for the identification of Menin-MLL inhibitors. The assay was run employing two different MLL-derived peptides. The present assay uses a 12 amino acid peptide labeled with fluorescein at its N-terminus. This peptide consists of the menin high affinity binding motif from MLL and is potently bound by menin. Another peptide with a mutated sequence, labeled with Texas Red, was used in parallel as a less stringent screen for inhibitors.
The present assay was run to confirm the activity of hits from the primary screen.
The Menin protein, the MLL-wild type (w.t.) derived peptide (N-terminal 12 amino acids), the MLL-derived peptide labeled with Texas Red and the MLL-w.t. peptide labeled with Fluorescein were kindly supplied by laboratory of Dr. Jolanta Grembecka, University of Virginia. All protein and peptide solutions were stored in single use aliquots at -80C. The Eu3+ Cyrptate-conjugated mouse monoclonal antibody anti-6 Histidine (Eu3+-AB) and the Streptavidin-XL665 conjugate (XL665) were purchased from Cisbio International (Bedford, MA). All antibody and XL665 conjugate solution stocks were stored in single use aliquots at -20C. The Buffer components for all assays were purchased from Sigma-Aldrich (St. Louis, MO) and Invitrogen (Carlsbad, CA).
1. FP reaction buffer: 50 mM Tris-HCl pH 7.5, 50 mM NaCl, 1mM DTT.
Before use, 0.05% BSA is added.
2. Menin protein, MLL-w.t. labeled with fluorescein, MLL-mutant peptide labeled with texas red.
Stored in singe use aliquots at -80C.
3. MLL-w.t. unlabeled peptide as positive control: 10 uM final in FP buffer.
1. Prepare Menin at 200 nM, MLL-w.t.-fluorescein at 25 nM, and MLL-mutant-texas red at 50 nM mixture in FP buffer.
2. Prepare Menin at 200 nM, MLL-w.t.-fluorescein at 25 nM, MLL-mutant-texas red at 50 nM, and 10 uM MLL-w.t. unlabeled mixture in FP buffer.
3. Prepare MLL-w.t.-fluorescein at 25 nM and MLL-mutant-texas red at 50 nM mixture in FP buffer.
3. Dispense 4 ul per well of reagent in step 1 in columns 2, 4 - 48 in a black 1536 well plate, dispense 4 ul per well of reagents from steps 2 and 3 in columns 1 and 3 respectively. Incubate plate at ambient for 15 minutes.
4. Transfer 23 nl per well of compound to plate and incubate at ambient for 1 hr.
5. Read fluorescence polarization for each label using the PerkinElmer Envision.
Envision protocol for fluorescein: FITC FP Dual Enh Mirror, Excitation filter 480, Emission filter (1) P-pol 535, Emission filter (2) S-pol 535
Envision protocol for texas red: FP Dual Enh Mirror, Excitation filter 555, Emission filter (1) P-pol 632, Emission filter (2) S-pol 632
Potency is read from the fitted curve at half-maximal effect.

Sequence of Histone-lysine N-methyltransferase 2A (Homo sapiens) (Q03164 whole entry, looked up): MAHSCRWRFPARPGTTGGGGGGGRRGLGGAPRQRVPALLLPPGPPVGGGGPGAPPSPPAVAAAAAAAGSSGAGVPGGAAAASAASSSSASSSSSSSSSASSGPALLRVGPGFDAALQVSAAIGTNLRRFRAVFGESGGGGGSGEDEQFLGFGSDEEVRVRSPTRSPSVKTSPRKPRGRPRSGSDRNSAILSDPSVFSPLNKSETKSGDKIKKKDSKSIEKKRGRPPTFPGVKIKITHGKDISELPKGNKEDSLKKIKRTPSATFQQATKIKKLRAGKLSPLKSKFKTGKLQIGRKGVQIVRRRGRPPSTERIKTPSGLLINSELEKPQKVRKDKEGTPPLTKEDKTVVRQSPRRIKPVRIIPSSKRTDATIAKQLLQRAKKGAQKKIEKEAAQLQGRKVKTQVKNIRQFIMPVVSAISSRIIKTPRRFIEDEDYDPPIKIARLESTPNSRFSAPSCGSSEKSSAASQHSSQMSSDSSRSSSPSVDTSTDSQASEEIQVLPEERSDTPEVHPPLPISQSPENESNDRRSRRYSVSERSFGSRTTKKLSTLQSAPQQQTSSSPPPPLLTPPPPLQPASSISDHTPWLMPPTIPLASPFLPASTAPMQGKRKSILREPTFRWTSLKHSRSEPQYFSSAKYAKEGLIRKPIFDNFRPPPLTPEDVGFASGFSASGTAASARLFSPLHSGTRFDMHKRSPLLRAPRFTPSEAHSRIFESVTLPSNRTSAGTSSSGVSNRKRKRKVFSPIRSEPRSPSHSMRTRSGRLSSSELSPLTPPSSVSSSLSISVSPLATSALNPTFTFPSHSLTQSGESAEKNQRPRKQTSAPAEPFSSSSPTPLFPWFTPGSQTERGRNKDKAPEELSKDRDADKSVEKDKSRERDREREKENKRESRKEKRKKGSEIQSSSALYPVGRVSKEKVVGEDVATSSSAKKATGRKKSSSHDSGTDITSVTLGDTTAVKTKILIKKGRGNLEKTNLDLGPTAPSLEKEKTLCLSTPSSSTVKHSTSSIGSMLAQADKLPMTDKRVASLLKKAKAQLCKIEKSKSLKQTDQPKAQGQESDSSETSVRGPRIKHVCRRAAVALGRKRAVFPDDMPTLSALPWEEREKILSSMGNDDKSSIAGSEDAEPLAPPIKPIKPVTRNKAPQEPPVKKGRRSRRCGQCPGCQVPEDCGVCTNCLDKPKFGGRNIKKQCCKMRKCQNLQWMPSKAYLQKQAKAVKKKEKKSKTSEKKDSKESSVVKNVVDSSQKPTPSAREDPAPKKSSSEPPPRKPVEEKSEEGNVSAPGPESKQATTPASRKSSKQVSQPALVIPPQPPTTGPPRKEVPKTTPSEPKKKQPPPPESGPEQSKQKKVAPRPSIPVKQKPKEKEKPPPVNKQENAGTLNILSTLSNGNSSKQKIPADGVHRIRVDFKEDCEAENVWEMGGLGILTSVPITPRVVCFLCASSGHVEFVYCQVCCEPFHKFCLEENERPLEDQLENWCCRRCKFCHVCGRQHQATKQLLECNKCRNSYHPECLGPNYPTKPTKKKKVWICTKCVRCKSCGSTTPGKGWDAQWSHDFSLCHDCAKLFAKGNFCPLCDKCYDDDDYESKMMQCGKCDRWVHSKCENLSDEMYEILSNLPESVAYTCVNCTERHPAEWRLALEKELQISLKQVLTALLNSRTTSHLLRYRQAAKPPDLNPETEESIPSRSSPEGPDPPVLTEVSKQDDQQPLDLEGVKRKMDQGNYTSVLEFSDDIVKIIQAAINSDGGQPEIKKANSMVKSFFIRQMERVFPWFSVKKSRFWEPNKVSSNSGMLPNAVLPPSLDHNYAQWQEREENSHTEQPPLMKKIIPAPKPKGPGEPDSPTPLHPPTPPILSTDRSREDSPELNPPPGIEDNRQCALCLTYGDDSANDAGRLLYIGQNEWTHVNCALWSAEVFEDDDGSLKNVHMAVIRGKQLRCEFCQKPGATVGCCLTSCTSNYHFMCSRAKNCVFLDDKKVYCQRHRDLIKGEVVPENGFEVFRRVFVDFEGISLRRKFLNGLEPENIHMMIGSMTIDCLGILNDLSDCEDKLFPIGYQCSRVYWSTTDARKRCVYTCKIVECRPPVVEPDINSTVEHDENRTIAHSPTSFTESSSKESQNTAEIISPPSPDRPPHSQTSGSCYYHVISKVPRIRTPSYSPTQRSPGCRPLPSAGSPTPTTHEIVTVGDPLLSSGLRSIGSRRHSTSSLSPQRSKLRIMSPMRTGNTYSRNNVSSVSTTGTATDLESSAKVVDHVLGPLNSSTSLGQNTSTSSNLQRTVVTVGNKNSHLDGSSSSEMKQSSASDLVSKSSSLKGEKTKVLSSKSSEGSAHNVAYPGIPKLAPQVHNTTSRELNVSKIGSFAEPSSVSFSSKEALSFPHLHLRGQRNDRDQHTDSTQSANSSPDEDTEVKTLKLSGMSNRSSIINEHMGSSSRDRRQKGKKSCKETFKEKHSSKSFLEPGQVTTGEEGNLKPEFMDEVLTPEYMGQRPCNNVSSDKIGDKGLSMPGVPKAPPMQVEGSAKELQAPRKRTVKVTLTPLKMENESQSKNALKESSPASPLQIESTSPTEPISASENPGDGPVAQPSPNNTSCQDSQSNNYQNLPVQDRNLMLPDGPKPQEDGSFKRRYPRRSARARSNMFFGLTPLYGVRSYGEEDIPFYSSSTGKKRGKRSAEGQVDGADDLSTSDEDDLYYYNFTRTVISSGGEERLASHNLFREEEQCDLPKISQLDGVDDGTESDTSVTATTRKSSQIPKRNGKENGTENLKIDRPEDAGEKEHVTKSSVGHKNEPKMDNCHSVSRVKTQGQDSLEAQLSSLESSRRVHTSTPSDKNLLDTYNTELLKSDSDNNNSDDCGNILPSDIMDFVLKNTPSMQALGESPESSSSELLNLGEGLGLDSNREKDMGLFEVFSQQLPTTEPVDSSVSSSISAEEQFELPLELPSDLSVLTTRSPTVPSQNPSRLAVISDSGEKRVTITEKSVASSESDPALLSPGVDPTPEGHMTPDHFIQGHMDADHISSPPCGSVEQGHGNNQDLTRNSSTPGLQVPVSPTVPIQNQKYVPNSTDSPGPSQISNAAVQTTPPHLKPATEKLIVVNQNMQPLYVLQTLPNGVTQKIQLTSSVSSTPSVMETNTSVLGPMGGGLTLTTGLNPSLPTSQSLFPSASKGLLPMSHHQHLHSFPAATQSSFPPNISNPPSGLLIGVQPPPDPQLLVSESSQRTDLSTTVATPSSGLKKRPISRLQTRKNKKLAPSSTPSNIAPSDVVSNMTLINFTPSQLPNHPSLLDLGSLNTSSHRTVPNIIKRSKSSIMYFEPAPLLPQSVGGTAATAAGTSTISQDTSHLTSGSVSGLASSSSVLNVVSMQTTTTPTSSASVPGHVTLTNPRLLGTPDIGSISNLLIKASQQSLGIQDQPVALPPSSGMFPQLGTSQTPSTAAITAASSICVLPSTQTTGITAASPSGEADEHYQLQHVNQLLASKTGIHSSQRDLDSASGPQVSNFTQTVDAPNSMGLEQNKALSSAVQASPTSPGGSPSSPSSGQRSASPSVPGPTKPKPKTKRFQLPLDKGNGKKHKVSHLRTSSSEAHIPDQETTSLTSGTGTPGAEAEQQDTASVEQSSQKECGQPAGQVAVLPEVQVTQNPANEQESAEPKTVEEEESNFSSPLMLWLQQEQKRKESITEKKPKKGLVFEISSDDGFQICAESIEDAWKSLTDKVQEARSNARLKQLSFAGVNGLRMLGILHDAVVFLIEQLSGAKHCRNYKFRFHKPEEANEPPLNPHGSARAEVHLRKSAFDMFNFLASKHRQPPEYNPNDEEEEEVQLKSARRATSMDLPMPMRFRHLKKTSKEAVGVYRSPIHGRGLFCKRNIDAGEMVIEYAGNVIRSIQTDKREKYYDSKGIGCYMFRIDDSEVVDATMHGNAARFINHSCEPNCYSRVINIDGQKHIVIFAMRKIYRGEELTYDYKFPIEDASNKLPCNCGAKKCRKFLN

Potency, active:
CCCC[n+]1c2ccccc2cc2ccccc21 63.2 µM
c1cc(CN2CCCNCCNCCCNCC2)ccc1CN1CCCNCCNCCCNCC1 31.6 µM
O=C(C[N+]12CC[N+](CC(=O)c3ccc(F)cc3)(CC1)CC2)c1ccc(F)cc1 79.4 µM
CCC(c1nnnn1Cc1ccc(F)cc1)N1CCN(C2CCCCC2)CC1 (configuration not stated) 126 µM
NC(=NCCCCCCN=C(N)/N=C(\N)Nc1ccc(Cl)cc1)/N=C(\N)Nc1ccc(Cl)cc1 141 µM
CCC(C)CCCCC(=O)NC(CCN)C(=O)NC(C(=O)NC(CCN)C(=O)NC1CCNC(=O)C(C(C)O)NC(=O)C(CCN)NC(=O)C(CCN)NC(=O)C(CC(C)C)NC(=O)C(Cc2ccccc2)NC(=O)C(CCN)NC1=O)C(C)O (configuration not stated) ({Octanoyl(6-Me)}-[Dab]T[Dab][Dab][Dab]FL[Dab][Dab]T; lactam 4-C; configuration not given here) 10 µM
CC1(C)CN=C(N2CCN(c3ncnc4sc5c(c34)CCCC5)CC2)S1 22.4 µM
CCC[n+]1c2ccccc2cc2ccccc21 63.2 µM
COC(=O)[C@H](C)NC(=O)c1cc2c(cn1)[nH]c1ccccc12 50.2 µM
CCCC(c1nnnn1Cc1ccco1)N1CCN(C2CCCC2)CC1 (configuration not stated) 126 µM
CCC(C)CCCCC(=O)N[C@@H](CCN)C(=O)N[C@H](C(=O)N[C@@H](CCN)C(=O)N[C@H]1CCNC(=O)C([C@@H](C)O)NC(=O)[C@@H](CCN)NC(=O)[C@H](CCN)NC(=O)[C@H](CC(C)C)NC(=O)[C@@H](CC(C)C)NC(=O)[C@H](CCN)NC1=O)[C@@H](C)O (stereo partly drawn) ({Octanoyl(6-Me)}-[Dab]T[Dab][Dab][Dab][dL]L[Dab][dDab][ξThr(3R)]; lactam 4-C) 12.6 µM
N=C1c2ccccc2CN1c1ccc(N2CCOCC2)c(S(=O)(=O)Nc2ccc(Cl)cc2)c1 71 µM
COc1ccc(Cn2nnnc2C(c2ccc3ncccc3c2)N2CCN(C3CCCCC3)CC2)cc1 (configuration not stated) 200 µM
C[C@H](NC(=O)c1cc2c(cn1)[nH]c1ccccc12)C(=O)O 71 µM
CCc1cc2c(N3CCN(C(=O)c4ccco4)CC3)ncnc2s1 63.1 µM
Cc1sc2ncnc(NC3CCN(Cc4ccccc4)CC3)c2c1C 63.1 µM
CC(=O)NC1C(=O)N(CCN2CCOCC2)c2ccc(C)cc21 (configuration not stated) 79.6 µM
CCOc1cc(CNCCc2ccc(S(N)(=O)=O)cc2)ccc1OCc1ccccc1 126 µM
Cc1cc2c(N)cccc2nn1 141 µM
COc1ccccc1NS(=O)(=O)c1cc(N2Cc3ccccc3C2=N)ccc1N1CCOCC1 71 µM
CNC[C@H](CC1CCCCC1)NC[C@H](Cc1ccccc1)NCCC12CC3CC(CC(C3)C1)C2 79.4 µM
NC(=O)[C@@H]1CCCNc2c(I)cc([N+](=O)[O-])cc2C(=O)N[C@@H](CCCN=C(N)N)C(=O)N[C@@H](CCCN=C(N)N)C(=O)N1 251 µM
